ATXN2 expr inh – reduces ATXN2 reporter expression in HEK-293 cells; HEK-293 ATXN2-luciferase reporter, luminescence, 24 h; Potency, µM (series often up to 57 µM), inactives show at the highest dose activity change, negative = inhibition, usual class: inhibitors; 0.72% of 360,000 active; further: on the % scale 0 is the no-effect control and ±100 the full control effect; nearly all actives have a fitted effect of over 55% in size
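qHTS (up to 57 uM final) was run with 24 h compound exposure of reporter cells at 37 °C. Each well was multiplexed: SteadyGlo luminescence measured ATXN2-luciferase expression after a fluorogenic Gly-Phe-AFC viability readout (25 uM final).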
VP16 counter – inhibits Gal4-VP16 luciferase reporter, ROR gamma counter-screen | Drosophila S2 Gal4-VP16 UAS-luciferase, luminescence, 20 h | Potency, µM (highest dose often 53.6 µM), without a hit: top-dose activity, negative = inhibition, actives largely listed as inhibitors | 3.5% of 310,000 active | AID 2546;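 further: Gal4-VP16 expression switched on by copper sulfate through the metallothionein promoter; on the % scale 0 is the no-effect control and ±100 the full control effect; nearly all actives have a fitted effect of over 50% in size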
HepG2 tox – HepG2 cytotoxicity, counter-screen for TGF-b inhibitors | HepG2 CAGA-GFP viability, ATP luminescence, 18 h | Potency, µM (titrated, usually from 46.1 µM), without a hit: top-dose activity change, negative = cytotoxicity, hits mostly cytotoxic | 0.76% of 410,000 active | AID 588856
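HepG2 CAGA-GFP cells (1000/well, DMEM with 1% FBS) received compound, then TGF-beta at 500 pg/mL final, and were incubated 18 hours at 37 degrees C. Viability was read by CellTiter-Glo luminescence. Media-only wells were set as complete cell-killing and DMSO as no toxicity.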
TGFb SMAD3 inh – TGF-b pathway inhibition. 1.2% of 410,000 active. Potency, µM (series often up to 46.1 µM), for the others: top-dose activity, negative = inhibition, usual class: inhibitors. HepG2 CAGA-GFP TGF-b/SMAD3 reporter, GFP fluorescence, 18 h; TGF-beta stimulated, 500 pg/mL final. AID 588855; further: on the % scale 0 is the no-effect control and ±100 the full control effect; nearly all actives have a fitted effect of over 65% in size
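HEPG2 CAGA-GFP cells (1000/well, DMEM with 1% FBS) were pre-incubated 2 h at 37 degrees C, given compound by pin tool, then stimulated with TGF-beta at 500 pg/mL final for 18 h before per-cell GFP fluorescence imaging.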
ATXN viability – viability counter-screen for ATXN expression inhibitors. S2 cells (HEK-293 line with an ATXN2-luciferase reporter) viability, CellTiter-Fluor protease fluorescence, 24 h. Potency, µM (highest dose often 56.7 µM), most hits filed as cytotoxic. 0.49% of 400,000 active. AID 651635; further: nearly all actives have a fitted effect of over 40% in size
RORgamma inh – blocks mouse ROR gamma transcriptional activity; 5.4% of 310,000 active; Drosophila S2 Gal4-RORgamma UAS-luciferase reporter, 20 h; P51450; Potency, µM (series often up to 53.6 µM), without a hit: top-dose activity change, negative = inhibition, usual class: inhibitors; further: on the % scale 0 is the no-effect control and ±100 the full control effect; nearly all actives have a fitted effect of over 60% in size
Target sequence (P51450 whole entry, looked up, the tested form may be a part): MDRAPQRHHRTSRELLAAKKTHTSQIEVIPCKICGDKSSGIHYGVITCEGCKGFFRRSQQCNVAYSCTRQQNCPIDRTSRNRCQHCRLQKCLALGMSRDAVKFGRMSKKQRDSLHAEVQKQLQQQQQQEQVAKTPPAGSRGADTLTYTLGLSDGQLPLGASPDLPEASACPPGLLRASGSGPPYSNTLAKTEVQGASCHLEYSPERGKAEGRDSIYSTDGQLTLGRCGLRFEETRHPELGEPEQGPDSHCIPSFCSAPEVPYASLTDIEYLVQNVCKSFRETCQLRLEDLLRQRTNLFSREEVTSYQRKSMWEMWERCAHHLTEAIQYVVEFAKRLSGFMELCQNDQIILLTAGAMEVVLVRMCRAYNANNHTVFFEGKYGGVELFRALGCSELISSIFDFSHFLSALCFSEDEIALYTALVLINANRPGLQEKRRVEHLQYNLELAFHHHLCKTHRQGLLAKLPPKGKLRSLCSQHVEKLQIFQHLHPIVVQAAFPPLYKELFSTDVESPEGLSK
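Drosophila S2 cells stably expressing Gal4-DBD/mouse RORγ fusion under metallothionein promoter plus UAS-luciferase; compound 1 h, then 700 uM CuSO4 induction for 20 h at ambient temperature; inhibition read as reduced luminescence.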
The depositor's hits bear a star; i = inactive; ? = inconclusive; . = not tested or not shown. In the library only some 6.3% were active in any assay of this set; here they are far more common. The call rests on the fitted dose curve; in most records, active means well fitted curve in the direction sought with a large enough effect; inconclusive means small, poorly fitted or top-dose-only effect, or another doubt; inactive means no such curve, though single readings can be large; an effect the other way counts as inactive or inconclusive. Potency means the concentration at half of the fitted maximal effect.

SMILES	ATXN2 expr inh	VP16 counter	HepG2 tox	TGFb SMAD3 inh	ATXN viability	RORgamma inh
CCCn1nnc(NC(=O)COc2ccc(Cl)cc2)n1	2%	9%	-3%	-1%	i	38%
C[C@H](O)[C@@H]1CN2CCc3c([nH]c4ccc(-c5ccc6c(c5)OCO6)cc34)[C@@H]2C[C@@H]1N(C)C(=O)Nc1cc(Cl)cc(Cl)c1	20µM*	.	-95%	?	16µM*	.
CN(Cc1cnn(-c2ccccc2)c1)C(=O)c1cccc(S(=O)(=O)Nc2ccccc2F)c1	.	.	-11%	-1%	i	.
O=C(COC(=O)c1ccc2ncsc2c1)NC(=O)C1CCCCC1	.	.	0%	-4%	.	.
c1ccc(C(OC2CCCN(CCc3ccc4c(c3)OCO4)C2)c2ccccc2)cc1 (configuration not stated)	.	-14%	.	.	.	0%
COc1cccc(CNC(=O)c2c(OC)cc(=O)n3c2CCN(C(=O)c2ccc(C)nc2)CC3)c1	.	.	.	.	i	.
CCc1cc2c(=O)n(-c3ccccc3)c(=S)[nH]c2s1	-3%	4.5µM*	-21%	-5%	i	2.5µM*
COc1ccccc1N1C(=O)C2CC(C)=C(C)CC2C1=O (configuration not stated)	1%	-6%	-7%	-3%	i	-1%
NS(=O)(=O)c1ccc(CNC(=S)NC2CCCC2)cc1	-17%	-10%	-31%	?	i	2%
Cc1ccc(NC(=S)Nc2ccc(Br)cc2)cc1	36%	?	-3%	30%	i	7.9µM*
S=C1CCSc2ccc(Cl)cc2N1	-5%	10µM*	-18%	14%	i	4µM*
CC1CC(C)CN(S(=O)(=O)c2ccc(C(=O)Nc3nnc(C4CC4)o3)cc2)C1 (configuration not stated)	-35%	0.63µM*	-4%	-15%	i	0.56µM*
CC(CCc1ccccc1)NC(=O)c1ccc(NC(=O)c2ccccc2)cc1 (configuration not stated)	-25%	?	-13%	-13%	i	2.8µM*
O=C1C2CC=CCC2C(=O)N1c1ccc(N2CCN(c3ccccn3)CC2)c([N+](=O)[O-])c1 (configuration not stated)	-12%	4.5µM*	-124%	-23%	i	-81%
Cn1c(/C(C#N)=C(\O)c2ccc(Br)s2)nc2ccccc21	.	?	-36%	7%	.	3.5µM*
Cc1ccc(N=C2SC(C(=O)Nc3ccc(OC(F)(F)F)cc3)C(N)=C2C(=O)Nc2c(C)cc(C)cc2C)cc1 (configuration not stated)	?	?	11µM*	7.1µM*	.	?
CCCc1n[nH]c(=S)n1Cc1ccco1	.	2%	-18%	-6%	i	2%
C/C(=N\N=C(/N)SC1CC(=O)N(c2ccc(Cl)cc2)C1=O)c1cccs1 (configuration not stated)	-12%	?	-6%	?	i	13µM*
O=C(Nc1nnc(-c2ccc(Cl)s2)o1)C1CCCCC1	2%	.	7%	10%	i	.
COc1cc2c(Nc3ccc(Cl)c(Cl)c3F)ncnc2cc1OCC1C[C@@H]2CN(C)C[C@H]2C1	31µM*	.	.	.	.	.
CN(C)c1cccc(NC(=O)C2Cc3c(-c4ccc(Cl)cc4)ccnc3O2)c1 (configuration not stated)	-14%	.	-43%	?	?	.
C[C@@H]1CC=CC=CC=CC=C[C@@H](O[C@@H]2O[C@H](C)[C@@H](O)[C@H](N)[C@H]2O)C[C@@H]2O[C@](O)(C[C@@H](O)C[C@@H]3O[C@@H]3C=CC(=O)O1)C[C@H](O)[C@@H]2C(=O)O	13%	.	.	.	.	.
c1ccc(-n2nnnc2Oc2cccc3cccnc23)cc1	3%	4.5µM*	-34%	?	i	7.1µM*
COc1ccc2c(c1)-c1nc(-n3ncc(C(=O)N(C)CCO)c3C3CC3)ncc1CC2	.	.	.	.	i	.
CC(C)(CNC(=O)c1cnn(-c2ncc3c(n2)-c2ccccc2CCC3)c1C1CC1)N1CCOCC1	.	.	.	.	i	.
CCc1cc(C(=O)N/N=C/c2ccc(O)cc2O)c2ccccc2n1	?	?	-7%	-18%	i	11µM*
Cc1nn(Cc2ccc(C(=O)N3CCCC3)o2)c(C)c1[N+](=O)[O-]	-1%	.	12%	24%	i	.
Cc1cc(C)c2ccc(/C=N/O)nc2c1O	.	6.3µM*	-101%	18µM*	i	3.2µM*
Cc1cccc(C(=O)NNC(=O)C(=O)NC(C)(C)C)c1	2%	-2%	-1%	17%	i	13µM*

Source: PubChem BioAssay
